AMA1-RON2 inh: qHTS for Inhibitors of AMA1-RON; Towards Development of Antimalarial Drug Lead: Primary Screen; Potency, µM (top dose mostly 58.2 µM), usual class: inhibitors; AlphaScreen AMA1-biotinylated RON2 peptide binding; AID 720542, 2013; actives 0.2% (n = 360,000); note: nearly all actives have a fitted effect of over 45% in size
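AMA1 (3D7) with his tag at 25 nM final met compounds first, then biotinylated RON2 peptide at 25 nM; detection used donor plus acceptor beads, 10 µg/mL apiece, read by AlphaScreen after 30 min at room temperature.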
Pf growth 96h: Primary qHTS for delayed death inhibitors of the malarial parasite plastid, 96 hour incubation; P. falciparum luciferase reporter growth, 96 h; Potency, µM (series often up to 28.7 µM), most hits filed as inhibitors; actives 6.9% (n = 320,000); AID 504834, 2011
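P. falciparum expressing integrated firefly luciferase grown in erythrocytes (2% hematocrit, 0.05% parasitemia final) with compounds for 96 hours at 37 C, 5% CO2. Growth inhibition read as loss of luminescence after adding luciferase detection reagent.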
Pf growth 48h: Primary qHTS for delayed death inhibitors of the malarial parasite plastid, 48 hour incubation; P. falciparum luciferase growth in erythrocytes, 48 h; actives 5.9% (n = 310,000); Potency, µM (series often up to 28.7 µM), usual class: inhibitors
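Luciferase-expressing P. falciparum in infected erythrocytes (2% hematocrit, 0.1% parasitemia final) in RPMI 1640/0.5% Albumax were exposed to compound for 48 hours at 37 C, 5% CO2; growth read as luminescence.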
SARS PLpro yeast: qHTS of Yeast-based Assay for SARS-CoV PLP | S. cerevisiae expressing SARS-CoV PLpro, growth rescue | Potency, µM (top dose mostly 32.9 µM), most hits filed as activators | actives 0.19% (n = 330,000) | AID 485353, 2010; calls by dose curve; note: nearly all actives have a fitted effect of over 55% in size
A number is an active result; i = inactive; ? = inconclusive; nt = no result given; [ ] = another dose, or the depositor's remark. Most compounds without a hit are left out; they make up all but 9.4% or so of the library. Unless noted, calls come from the whole dose curve; as a rule, active = well fitted curve in the direction sought with a large enough effect; inconclusive = small, poorly fitted or top-dose-only effect, or another doubt; inactive = no such curve, though single readings can be large; an effect the other way counts as inactive or inconclusive.

SMILES	AMA1-RON2 inh	Pf growth 96h	Pf growth 48h	SARS PLpro yeast
COc1cccc(OCC(O)CN2CCOCC2)c1 (centres undefined)	i	?	?	i
COc1cccc(NC(=O)c2c(C)nn(-c3ccccc3)c2Cl)c1	i	4.65µM	i	i
COc1cccc(N2CCN(CC(=O)C34CC5CC(CC(C5)C3)C4)CC2)c1	i	?	nt	i
O=C(COc1ccc(Br)cc1Cl)NC1CCN(Cc2ccccc2)CC1	i	12µM	?	i
Cc1ccc(NC(=O)[C@H](C)NC(=O)C2CCN(C(=O)[C@@H](N)CC(C)C)CC2)cc1	i	i	i	i
Cc1c(Cl)c([N+](=O)[O-])nn1CC(=O)N1CCN(C23CC4CC(CC(C4)C2)C3)CC1	i	i	11.7µM	i
Cc1ccc(S(=O)(=O)N2CCC(C(=O)N[C@H](C(=O)NCc3ccco3)C(C)C)CC2)cc1	i	i	i	i
O=C1C(Cl)=C(NCCN2CCCCC2)C(=O)c2ccccc21	i	?	i	i
CCOc1ccc(Br)cc1C(=O)N/N=C/c1cccnc1	i	?	i	i
COc1ccc(CN2CC(=O)N3[C@H]4c5cc(C)ccc5OC[C@@H]4[C@H](c4ccccc4)[C@]3(C)C2=O)cc1	i	nt	nt	i
O=C(N/N=C/c1sc(=O)n(-c2ccccc2)c1Cl)c1ccccc1	i	2.3µM	?	i
Cc1cccc(NC(=S)NC2CC3CCCC(C2)N3Cc2cccs2)c1C (centres undefined)	i	5.9µM	?	i
COc1cccc(OCC(=O)Nc2cc(NC(=O)COc3cccc(OC)c3)cc(C(=O)O)c2)c1	i	?	i	i
CC(C)(C)OC(=O)N1CCC(CC2CC(c3ccccc3)=NO2)(C(=O)NCc2ccccc2)CC1 (centres undefined)	i	?	0.262µM	i
CCn1c2ccccc2c2cc(NC(=O)C(C)OC(=O)c3ccc(NC(=O)CC#N)cc3)ccc21 (centres undefined)	i	?	12µM	i
CC(C)n1ncc2c(C(=O)Nc3ccc(S(C)(=O)=O)cc3)cc(C3CC3)nc21	i	?	?	i
COC(=O)CN1C(=O)[C@H]2[C@@H](c3ccc(C)o3)N3C(=O)CN(CCO)C(=O)[C@@]3(Cc3ccccc3)[C@H]2C1=O	i	i	i	i
N#C/C(=C/c1ccccc1[N+](=O)[O-])C(=O)NCc1ccco1	i	?	i	i
CN1CCN(c2ccccc2NC(=O)c2ccc(-c3ccccc3[N+](=O)[O-])o2)CC1	i	i	5.2µM	i
Cc1cc(C)n(Cc2ccc(Cl)cc2Cl)c(=O)c1S(=O)(=O)c1ccccc1	i	?	13µM	i
COc1ccc(NS(=O)(=O)c2ccc(NS(=O)(=O)c3cccs3)cc2)cc1	i	i	i	i
O=C(CCc1c[nH]c2ccccc12)OCC(=O)c1ccccc1	i	nt	nt	nt
OC(c1ccccc1)(c1ccc(F)cc1)C(c1ccccc1)N1CCOCC1 (centres undefined)	i	6.57µM	i	i
CC(C)[C@@]1(NC(=O)[C@@H]2C[C@@H]3c4cccc5[nH]cc(c45)C[C@H]3N(C)C2)O[C@@]2(O)[C@@H]3CCCN3C(=O)[C@H](Cc3ccccc3)N2C1=O	i	1.85µM	1.85µM	i
O=C(CCCSc1nc2ccccc2[nH]1)NCc1ccco1	i	?	?	i
SMILES	AMA1-RON2 inh	Pf growth 96h	Pf growth 48h	SARS PLpro yeast
Cc1c(C(=O)Nc2cccc(Cl)c2)oc2ccc(S(=O)(=O)N3CCC4(CC3)OCCO4)cc12	i	i	i	i
CC12CCC(C(=O)NCc3ccccc3)(OC1=O)C2(C)C (centres undefined)	i	i	i	i
CC(=O)Nc1ccc(S(=O)(=O)Oc2ccc(/C=C3\SC(N)=NC3=O)cc2)cc1	i	i	?	i
COc1ccc(OC)c(-c2csc(NC(=O)c3ccc(F)cc3)n2)c1	i	?	?	i
COc1cccc2sc(N3CCN(C(=O)c4ccc([N+](=O)[O-])o4)CC3)nc12	i	0.74µM	0.83µM	i
CC(C)(C)NC(=O)c1ccc(C(=O)NC(C)(C)C)cc1	i	i	i	i
CCOc1ccccc1N1CCN(C(=O)NC2CCCCC2)CC1	i	1.65µM	i	i
COCCn1c(SCC(=O)c2c(N)n(C3CC3)c(=O)[nH]c2=O)nnc1-c1cccc(C)c1	i	8.3µM	8.3µM	i
CCN(CC)c1ccc(NC(=S)NC(=O)c2ccco2)cc1	?	i	?	i
O=C(CCCN1C(=O)/C(=C/c2ccc(F)cc2)SC1=S)NCCCn1ccnc1	i	9.28µM	?	i
O=C1CCC(=O)N1c1nc2nc(-c3ccccc3)cc(=O)n2[nH]1	i	nt	i	i
Cn1c(=O)[nH]c2cc3ccccc3cc21	i	i	i	i
Cc1ccc(NCC(=O)N/N=C\c2ccc([N+](=O)[O-])o2)cc1	?	5.2µM	?	i
O=C(COC(=O)c1ccc(F)c(S(=O)(=O)N2CCOCC2)c1)NCc1ccc(Cl)cc1	i	nt	nt	i
CCNc1nc(OC)nc(Oc2ccc(=O)n(-c3ccccc3)n2)n1	i	i[5.75 µM]	0.93µM	?
O=C(NCC1CCCCC1)c1ccc(F)c(S(=O)(=O)N2CCOCC2)c1	i	7.4µM	?	i
C=CCOc1cccc(C(=O)N2CCCC(CNS(=O)(=O)c3cccs3)C2)c1 (centres undefined)	i	?	i	i
Cc1noc(C)c1COc1ccccc1C(=O)NCc1ccccc1Cl	i	5.22µM	?	i
O=C(Nc1ccc2c(c1)OCO2)c1nn(-c2ccccc2)c(=O)c2ccccc12	i	13µM	12µM	i
Cc1ccc(-c2csc(/C(C#N)=C/Nc3ccc4c(c3)OCCO4)n2)cc1	i	i	i	i
COc1cccc(NC(=O)c2ccc(N3C(=O)C4CC=C(C)CC4C3=O)cc2)c1 (centres undefined)	i	1.47µM	i	i
CCCOC(=O)c1ccc(Nc2cc(C)nc3ncnn23)cc1	i	i	8.3µM	i
O=C(c1ccc2nc[nH]c2c1)N1CCN(S(=O)(=O)c2cccc(Cl)c2)CC1	i	nt	nt	nt
CCOc1ccccc1/C=C/c1onc(C)c1S(=O)(=O)N1CCC(C(=O)NC(C)(C)C)CC1	i	i	14.7µM	i
COCCn1c(-c2ccc(Cl)cc2)nc2c(c(=O)c3ccccc3n2C)c1=O	nt	8.3µM	?	i
SMILES	AMA1-RON2 inh	Pf growth 96h	Pf growth 48h	SARS PLpro yeast
COc1cccc(Oc2ccc(S(=O)(=O)N3CCCC3)cc2[N+](=O)[O-])c1	i	?	10.4µM	i
COCCNC(=O)c1ccc(CN2CCc3ccccc3C2)cc1	i	?	i	i
O=C(CCCCCBr)N1CCC(CC2CC(c3ccc(Cl)cc3)=NO2)(C(=O)NCC2CCCCC2)CC1 (centres undefined)	i	3.29µM	?	i
C=C(C)COc1ccc2c(C)c(CC(=O)N3C[C@H]4C[C@@H](C3)c3cccc(=O)n3C4)c(=O)oc2c1	i	?	?	i
COc1ccc(/C=C(\NC(=O)c2ccco2)C(=O)N2CCOCC2)cc1	i	i	i	i
CN(C)c1ccc(N=Cc2ccco2)cc1	i	?	0.828µM	i
CCOC(=O)c1ccc(N/N=C/c2cc(Br)cc([N+](=O)[O-])c2O)cc1	i	i	i	i

Assay outcomes as filed in PubChem BioAssay.
